High-throughput results from PubChem BioAssay.
PLK1 PBD inh = qHTS for Inhibitors of PLK1-PDB (polo-like kinase 1 - polo-box domain): Primary Screen; Potency, µM, for the others: max response, negative = inhibition, actives largely listed as inhibitors; Plk1 PBD binding of FITC phosphopeptide, fluorescence polarization; Serine/threonine-protein kinase PLK1 (Homo sapiens), P53350; AID 720504, 2013; 2.8% of 360,000 active; also: series mostly up to about 57 µM; % is scaled to controls: 0 for no effect and ±100 for the full control effect; nearly all actives have a fitted effect of over 65% in size
HP1b binding inh = HTS for Inhibitors of HP1-beta Chromodomain Interactions with Methylated Histone Tails. Chromobox protein homolog 1 (Homo sapiens), P83916. AlphaScreen HP1-beta / biotin-H3K9me3 peptide binding. Potency, µM (series often up to 114 µM), without a hit: top-dose activity change, negative = inhibition, usual class: inhibitors. 0.56% of 390,000 active. AID 540317, 2011; also: nearly all actives have a fitted effect of over 70% in size
Target sequence (P83916 whole entry, looked up): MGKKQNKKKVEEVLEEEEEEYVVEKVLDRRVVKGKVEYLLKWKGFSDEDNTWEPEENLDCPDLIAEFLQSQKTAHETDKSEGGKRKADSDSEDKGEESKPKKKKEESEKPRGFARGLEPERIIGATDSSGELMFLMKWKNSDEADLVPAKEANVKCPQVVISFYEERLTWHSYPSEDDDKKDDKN
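AlphaScreen: HP1-beta (50 nM) preformed 30 min with biotin-H3(1-18)K9me3 peptide (50 nM) in PBS pH 7.4, 0.01% Tween-20. Compound added for 30 min at RT, then streptavidin donor/nickel chelate acceptor beads (10 ug/mL) for 30 min.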
Sfp inh = qHTS Assay for Inhibitors of Bacillus subtilis Sfp phosphopantetheinyl transferase (PPTase); Potency, µM, inactives show largest response in the series, negative = inhibition, actives largely listed as inhibitors; Biochemical Sfp PPTase activity, qHTS; 4'-phosphopantetheinyl transferase ffp (Bacillus subtilis), Q9F4F7; AID 1490, 2009; 3.5% of 310,000 active;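 also: the enzyme is Sfp with the accession as filed and its product quenches rhodamine fluorescence; 0% = enzyme reaction without inhibitor and -100% = no enzyme wells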
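Buffer: 50 mM Hepes-Na pH 7.6, 10 mM MgCl2, 0.01% Nonidet P-40, 0.01% BSA. Enzyme 15 nM, pre-exposed to compound 15 min; substrates then added and fluorescence change tracked over 30 min.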
G9a block = qHTS Assay for Inhibitors of Histone Lysine Methyltransferase G9a; 8.8% of 350,000 active; Potency, µM (series often up to 102 µM), inactives show at the top dose activity, negative = inhibition, most hits filed as inhibitors; Histone-lysine N-methyltransferase EHMT2 (Homo sapiens), Q96KQ7; G9a H3K9 monomethylation, AlphaScreen, 2 h; also: % is scaled to controls: 0 for no effect and ±100 for the full control effect; nearly all actives have a fitted effect of over 75% in size
Target sequence (Q96KQ7 913-1193 limits assumed): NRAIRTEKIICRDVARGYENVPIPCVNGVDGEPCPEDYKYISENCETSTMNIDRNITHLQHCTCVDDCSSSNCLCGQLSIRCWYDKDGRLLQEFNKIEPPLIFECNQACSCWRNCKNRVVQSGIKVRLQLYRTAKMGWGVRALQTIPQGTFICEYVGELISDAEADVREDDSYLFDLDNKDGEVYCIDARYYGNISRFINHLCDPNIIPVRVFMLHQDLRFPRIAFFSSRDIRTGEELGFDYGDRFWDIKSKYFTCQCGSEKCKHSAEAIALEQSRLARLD
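Signal arises when biotinylated H3K9 peptide, once monomethylated, bridges streptavidin donor and antibody-captured acceptor beads. Enzyme at 20 nM was preincubated 15 min with test compounds; peptide 500 nM and SAM 20 uM then reacted for 2 h.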
BAZ2B block = qHTS Assay for Inhibitors of BAZ2B | Bromodomain adjacent to zinc finger domain protein 2B (Homo sapiens), Q9UIF8 | 4.4% of 360,000 active | Potency, µM (doses to about 114 µM), for inactives: at the top dose activity change, negative = inhibition, actives largely listed as inhibitors | AlphaScreen BAZ2B-H3K14Ac peptide displacement; also: % is scaled to controls: 0 for no effect and ±100 for the full control effect; nearly all actives have a fitted effect of over 60% in size
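AlphaScreen displacement of biotin-H3(5-23)K14Ac peptide (50 nM final) from BAZ2B (50 nM final) in PBS pH 7.4, 0.01% Tween-20; complex preformed 30 min RT, then compounds (top 110 uM) 30 min RT, beads 20 min dark.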
JMJD2A Tudor = qHTS Assay for Inhibitors of JMJD2A-Tudor Domain; 4.4% of 390,000 active; Lysine-specific demethylase 4A (Homo sapiens), O75164; AlphaScreen JMJD2A-Tudor / H3K4me3 peptide binding; Potency, µM (series often up to 114 µM), for the others: top-dose activity change, negative = inhibition, hits mostly inhibitors; also: % is scaled to controls: 0 for no effect and ±100 for the full control effect; nearly all actives have a fitted effect of over 50% in size
* = called active by the depositor; [ ] = another dose, or the depositor's remark. Most compounds without a hit are left out; they make up all but 12% or so of the library. Calls follow the shape of the dose curve; as a rule, active = well fitted curve in the direction sought with a large enough effect; inconclusive = small, poorly fitted or top-dose-only effect, or another doubt; inactive = no such curve, though single readings can be large; an effect the other way counts as inactive or inconclusive. Potency is read from the fitted curve at half-maximal effect.

For O=C(O)c1ccc(N=NN2CCCCC2)cc1 the results were PLK1 PBD inh -6%, HP1b binding inh 24%, Sfp inh 3%, G9a block 35µM*, BAZ2B block inconclusive and JMJD2A Tudor 0%.
Cc1c(C(=O)OC(C)C)sc(NC(=O)C2c3ccccc3Oc3ccccc32)c1C(=O)OC(C)C was read as HP1b binding inh 10%, G9a block -23%[59 µM], BAZ2B block -9% and JMJD2A Tudor -12%.
Screening CC(=O)N1N=C(c2ccc(Cl)cc2)CC1c1ccco1 (centres undefined) returned PLK1 PBD inh -13%, HP1b binding inh 3%, Sfp inh inconclusive, BAZ2B block 19% and JMJD2A Tudor -16%.
For COC(=O)c1ccc(CSc2nc(C)nc3sc(C)c(C)c23)o1 the results were PLK1 PBD inh -10%, HP1b binding inh 33%, Sfp inh 25µM*, G9a block inconclusive, BAZ2B block inconclusive and JMJD2A Tudor -8%.
O=C(Nc1ccccc1C(=O)O)c1ccccc1 was read as PLK1 PBD inh -2%, HP1b binding inh 20%, Sfp inh 26%, G9a block 50µM*, BAZ2B block inconclusive and JMJD2A Tudor -29%.
Screening COc1ccc(OCCC(=O)Nc2nccs2)cc1 returned PLK1 PBD inh 5%, HP1b binding inh 14%, Sfp inh 1%, G9a block 2%, BAZ2B block -20% and JMJD2A Tudor -2%.
Screening O=C(NCC1(c2ccccc2)CCCC1)C(=O)Nc1cccc(C(F)(F)F)c1 returned HP1b binding inh 38%, G9a block 2%[59 µM], BAZ2B block 1% and JMJD2A Tudor -20%.
Screening Cc1ccccc1OCC(=O)Nc1nc(-c2ccncc2)cs1 returned PLK1 PBD inh -7%, HP1b binding inh 23%, G9a block -7%[2.33 µM], BAZ2B block 9% and JMJD2A Tudor -9%.
O=C(NCCC(=O)N1CCN(c2ccccn2)CC1)c1ccc(Cl)cc1 was read as PLK1 PBD inh 0%, HP1b binding inh 26% and JMJD2A Tudor -3%.
`O=C(CN1CCN(C(=O)c2cccc(S(=O)(=O)N3CCCC3)c2)CC1)Nc1ccc(F)cc1` gave PLK1 PBD inh -5%, HP1b binding inh 21%, G9a block inconclusive, BAZ2B block 0% and JMJD2A Tudor -9%.
For CCn1nc(C)cc1C(=O)N1CCCC(Nc2ccc(F)c(F)c2)C1 (centres undefined) the results were PLK1 PBD inh 0%, HP1b binding inh 40%, Sfp inh 6%, G9a block 17%, BAZ2B block -16% and JMJD2A Tudor -12%.
CCCC(=O)Nc1sc(C)c(-c2ccc(OC)cc2)c1C#N was read as PLK1 PBD inh -5%, HP1b binding inh 14%, Sfp inh 15%, G9a block 23%[59 µM], BAZ2B block 11% and JMJD2A Tudor 10%.
CCN(CC)S(=O)(=O)c1ccc(C(=O)NCc2n[nH]c(=S)n2Cc2ccccc2)cc1 was read as PLK1 PBD inh -3%, HP1b binding inh 21%, Sfp inh -14%, G9a block inconclusive, BAZ2B block -5% and JMJD2A Tudor 28µM*.
For Cc1ccc(N=Nc2c(=O)[nH]n3c(=O)cc(C)[nH]c23)cc1 the results were PLK1 PBD inh -8%, HP1b binding inh -17%, Sfp inh 1%, G9a block inconclusive, BAZ2B block 50µM* and JMJD2A Tudor inconclusive.
Screening Cc1noc(Cn2c(=O)c3ccccc3n(CC(=O)Nc3cccc(Cl)c3C)c2=O)n1 returned HP1b binding inh 9%, G9a block -6%[59 µM], BAZ2B block -9% and JMJD2A Tudor -14%.
`CC(C)(C)NC(=O)C(c1ccc(O)cc1)N(Cc1ccco1)C(=O)Cn1nnc(-c2cccs2)n1` (centres undefined) gave PLK1 PBD inh -1%, HP1b binding inh 2%, Sfp inh -23%, G9a block 20µM*, BAZ2B block -32% and JMJD2A Tudor inconclusive.
For CC1=NNC(=O)/C1=C\c1cn(-c2ccccc2)nc1-c1ccc(F)cc1 the results were PLK1 PBD inh 1.5µM*, HP1b binding inh -4%, Sfp inh 9%, G9a block 10µM*, BAZ2B block -38% and JMJD2A Tudor -32%.
Screening Cc1n[nH]c(=S)n1-c1ccccc1 returned PLK1 PBD inh -19%, HP1b binding inh 20%, Sfp inh -3%, BAZ2B block -31% and JMJD2A Tudor 89µM*.
`O=C(OC[C@H]1O[C@@H](OC(=O)c2cc(O)c(O)c(OC(=O)c3cc(O)c(O)c(O)c3)c2)[C@H](OC(=O)c2cc(O)c(O)c(OC(=O)c3cc(O)c(O)c(O)c3)c2)[C@@H](OC(=O)c2cc(O)c(O)c(OC(=O)c3cc(O)c(O)c(O)c3)c2)[C@@H]1OC(=O)c1cc(O)c(O)c(OC(=O)c2cc(O)c(O)c(O)c2)c1)c1cc(O)c(O)c(OC(=O)c2cc(O)c(O)c(O)c2)c1` gave G9a block 1.4µM* and BAZ2B block 0.79µM*.
For Cc1ccc(CNC(=O)c2ccc3c(c2)nc(C)n3-c2cccc(F)c2)cc1 the results were HP1b binding inh 23%, G9a block 10%[59 µM], BAZ2B block -3% and JMJD2A Tudor -15%.
For COCCNC(=O)/C(C#N)=C/c1cccc(/C=C(\C#N)C(=O)NCCOC)c1 the results were PLK1 PBD inh inconclusive, HP1b binding inh 0%, Sfp inh 20µM*, G9a block -9%[59 µM], BAZ2B block -3% and JMJD2A Tudor -11%.
Cc1onc(-c2ccccc2)c1-c1n[nH]c(=S)n1-c1ccccc1 was read as PLK1 PBD inh 0%, HP1b binding inh -21% and JMJD2A Tudor 63µM*.
COc1ccc(NC2CCCN(C(=O)CCc3scnc3C)C2)cc1 (centres undefined) was read as PLK1 PBD inh -8%, HP1b binding inh -4%, Sfp inh 19%, G9a block inconclusive, BAZ2B block -25% and JMJD2A Tudor -19%.
For COC(=O)c1ccc(CSc2nnc(SCc3ccc(C(=O)OC)o3)s2)o1 the results were PLK1 PBD inh -21%, HP1b binding inh 6%, Sfp inh -15%, G9a block -38%[59 µM], BAZ2B block -5% and JMJD2A Tudor -15%.
`CCCCCCCC1=CC2=C(Cl)C(=O)C(C)(OC(C)=O)C(=O)C2=CN1C` (centres undefined) gave Sfp inh -3%.
`CCOC(=O)C1=C(c2ccccc2)OC(N)=C(C#N)C1c1ccncc1` (centres undefined) gave PLK1 PBD inh -17%, HP1b binding inh 29%, Sfp inh inconclusive, G9a block 45µM*, BAZ2B block -19% and JMJD2A Tudor -20%.
